In the library only some 2.5% were active in any assay of this set; here they are far more common.
ASK1 inh: human ASK1 kinase inhibition, primary screen | Q99683 | AlphaScreen MKK6 phosphorylation by ASK1, luminescence | inhibition, % at 7.44 µM | 22,000 tested, 0.99% active | AID 1159602; in the data active = inhibition above about 35%;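 note: 0% = median of compound wells and 100% = no enzyme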
Target sequence (Q99683 whole entry, looked up): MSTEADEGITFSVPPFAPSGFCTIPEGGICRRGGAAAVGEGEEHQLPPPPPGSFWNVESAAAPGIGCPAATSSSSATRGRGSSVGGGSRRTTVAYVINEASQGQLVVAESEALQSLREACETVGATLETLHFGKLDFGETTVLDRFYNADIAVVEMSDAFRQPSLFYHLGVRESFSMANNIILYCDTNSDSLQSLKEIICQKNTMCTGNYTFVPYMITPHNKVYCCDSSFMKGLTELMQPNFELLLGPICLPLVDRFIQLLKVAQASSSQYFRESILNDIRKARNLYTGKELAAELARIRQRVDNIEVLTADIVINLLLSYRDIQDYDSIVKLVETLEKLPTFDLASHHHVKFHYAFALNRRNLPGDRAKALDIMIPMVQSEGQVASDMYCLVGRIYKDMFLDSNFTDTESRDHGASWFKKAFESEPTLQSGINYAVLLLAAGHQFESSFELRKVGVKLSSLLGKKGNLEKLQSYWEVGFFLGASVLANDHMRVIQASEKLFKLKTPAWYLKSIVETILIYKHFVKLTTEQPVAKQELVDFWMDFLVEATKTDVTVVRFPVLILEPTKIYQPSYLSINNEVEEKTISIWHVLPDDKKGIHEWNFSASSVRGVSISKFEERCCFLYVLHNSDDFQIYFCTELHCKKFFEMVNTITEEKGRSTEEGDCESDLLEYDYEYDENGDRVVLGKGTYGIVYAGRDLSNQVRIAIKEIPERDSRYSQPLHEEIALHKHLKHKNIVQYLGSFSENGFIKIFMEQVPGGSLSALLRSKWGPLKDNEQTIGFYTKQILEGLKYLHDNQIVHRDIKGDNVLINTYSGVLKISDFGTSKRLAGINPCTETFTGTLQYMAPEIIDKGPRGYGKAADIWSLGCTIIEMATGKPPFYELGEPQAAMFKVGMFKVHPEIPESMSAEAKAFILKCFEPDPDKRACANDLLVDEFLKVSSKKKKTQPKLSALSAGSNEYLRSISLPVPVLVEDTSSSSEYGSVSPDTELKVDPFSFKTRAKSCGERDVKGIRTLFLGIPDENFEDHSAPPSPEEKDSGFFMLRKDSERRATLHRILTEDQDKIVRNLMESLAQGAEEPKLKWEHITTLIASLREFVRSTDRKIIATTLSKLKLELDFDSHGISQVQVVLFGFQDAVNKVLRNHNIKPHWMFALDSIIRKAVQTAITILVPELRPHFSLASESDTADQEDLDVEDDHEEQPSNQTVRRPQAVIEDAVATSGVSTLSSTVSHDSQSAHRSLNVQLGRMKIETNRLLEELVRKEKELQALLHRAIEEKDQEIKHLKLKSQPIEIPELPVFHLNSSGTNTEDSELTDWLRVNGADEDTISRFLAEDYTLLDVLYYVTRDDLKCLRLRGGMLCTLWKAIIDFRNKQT
ULK1 primary: inhibitors of human ULK1 kinase. inhibition, % at 5.96 µM. AlphaScreen Atg13 phosphorylation by ULK1, luminescence. 30,000 tested, 1.9% active. O75385. AID 1259251; in the data active = inhibition above about 43%;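 note: 0% = median of compound wells and 100% = no enzyme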
AlphaScreen intf: counter-screen for ASK1 inhibitors: AlphaScreen optical interference | shares compounds with ASK1 inh | IC50, µM | AlphaScreen TruHits beads, signal interference counterscreen | 220 tested, 20% active;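 active = IC50 of 10 µM or lower in the counterscreen; inactive = IC50 above 10 µM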;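 note: loss of AlphaScreen light from TruHits beads alone with no ASK1 enzyme present; potency of signal reduction so a low IC50 flags an assay artifact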
An asterisk follows results filed as active; i = inactive; x = no result given; ! = a repeat was not active.

SMILES	ASK1 inh	ULK1 primary	AlphaScreen intf
FC(F)(F)c1ccc(Cn2cnc3c(Nc4ccc(N5CCOCC5)cc4)nc(N4CCN(c5ccccn5)CC4)nc32)cc1	38*	-11	>20
O=C(Cc1cn(-c2ccc(Nc3nccc4ccccc34)nn2)c2ccccc12)Nc1ccc2c(c1)OCO2	46*	10	>22
CNS(=O)(=O)c1ccccc1Nc1cc(Nc2ccccc2S(=O)(=O)NC)c(C(F)(F)F)cn1	14	-21	x
FC(F)(F)c1cccc(CNc2nc(Nc3nccc4ccccc34)nc3c2ncn3-c2ccsc2)c1	-15	-10	x
CCN(CC)C(=O)C1CCCN(c2ncc(C(=O)NCc3nc4ccccc4[nH]3)s2)C1 (centres undefined)	2	6	x
COc1cc(Nc2ncnc3nc(-c4ccc(C(N)=O)cc4)[nH]c23)cc(OC)c1OC	25	6	x
c1ccc(CN2CCC(Nc3ccnc(Nc4ccc(N5CCOCC5)cc4)n3)CC2)cc1	50*	16	i
CC(C)(C)NC(=O)Nc1ccccc1-c1cnn(-c2ccccc2)c1	x	-17	x
Cc1cnc(-c2ccc(C(=O)N3CCN(C)CC3)cc2)nc1Nc1ccc(N2CCOCC2)cc1	-9	-14	x
COc1cc2nc(Nc3ccc(N4CCOCC4)cc3)nc(Nc3ccc(N4CCOCC4)cc3)c2cc1OC	64*	-10	5.6*
COc1ccc(CC(=O)Nc2cc(Nc3ccccc3-c3ncco3)c(C(F)(F)F)cn2)cc1	-1	5	x
O=C1OCCN1c1ccc(Nc2nccc(-c3cncc(N4CCOCC4)c3)n2)cc1	6	4	x
N[C@@H](Cc1ccc(O)c(O)c1)C(=O)O	x	32	x
NC(CO)C(=O)O (centres undefined)	x	2	x
O=C(Nc1ccc(Oc2ccccc2)cc1)c1ccc(-c2csc3ccccc23)s1	-10	5	x
O=C(NCCc1ccc(O)cc1)c1cccc(-c2cccs2)c1	2	-6	x
Cc1ccc(-c2ncn(-c3ccc(Nc4ncc(F)c(-c5cnn(C)c5)n4)cc3)n2)cn1	18	-1	x
Brc1ccc2nc(C3CCCN3Cc3ccccc3)[nH]c2c1 (centres undefined)	6	-30	x
O=C(NCCN1CCOCC1)c1cnc(NCc2cccnc2)s1	-4	2	x
CCNc1cc(NCCO)ncn1	2	1	x
COc1ccc(CCNc2nc(Nc3ccc(N4CCOCC4)cc3)nc3c2ncn3-c2ccccc2)cc1	37*	12	i
CC(C)n1cnc2c(Nc3ccccc3)nc(N3CCN(c4ccccn4)CC3)nc21	32	16	x
CNC(=O)c1ccccc1Nc1cc(Nc2ccc3[nH]nc(C4=CCNCC4)c3c2)ncc1C(F)(F)F	-8	-20	x
O=C(NCCOc1ccccc1)c1ccc2nc(-c3ccc(C(=O)NC4CC4)cc3)sc2c1	13	-18	x
c1ccc(CN2CCC(Nc3nc(Nc4ccc(N5CCOCC5)cc4)nc4nc[nH]c34)CC2)cc1	36*	18	>20
SMILES	ASK1 inh	ULK1 primary	AlphaScreen intf
COc1cc2nc(Nc3ccc(N4CCOCC4)cc3)nc(NC3CC3)c2cc1OC	43*	17	i
COc1cc(N2CCN(C)CC2)ccc1Nc1cc(Nc2ccccc2-c2ncccn2)c(C(F)(F)F)cn1	38*	53*	i
COc1ccc2c(c1)CC(C(=O)Nc1ccc(-c3cn[nH]c3)cc1OCCOCc1ccccc1)CO2 (centres undefined)	43*	17	>19
O=C(Nc1nc2ccc(-c3cn[nH]c3)cc2s1)C1COc2ccc(F)cc2C1 (centres undefined)	8	-21	x
Cc1cncc2cccc(N3CCN(C(=O)[C@H](C)O)CC3)c12	-2	-1	x
c1cc(Nc2nc(Nc3ccc(N4CCOCC4)cc3)c3[nH]cnc3n2)ncn1	-13	8	x
FC(F)(F)c1cccc(CNc2ncnc3nc(Nc4cnccn4)[nH]c23)c1	9	1	x
O=C(Cc1cn(-c2ccc(Nc3ccc4ncccc4c3)nn2)c2ccccc12)NCCOc1ccccc1	8	-11	x
Cc1c(NC(=O)C2COc3ccccc3O2)ccc(-c2ccncc2)c1C (centres undefined)	-1	-13	x
COc1cc2nc(Nc3cccc(N(C)C)c3)nc(Nc3ccc(N4CCOCC4)cc3)c2cc1OC	56*	-4	6.4*
CN(C)c1cccc(Nc2ccc(-n3cc(CC(=O)Nc4ccc5c(c4)OCO5)c4ccccc43)nn2)c1	43*	21	>19
CS(=O)(=O)c1ccc2c(c1)CC(c1nc3ccc(-c4ccnc(N)n4)cc3[nH]1)CO2 (centres undefined)	2	7	x
COc1ccc2c(c1)CC(c1nc3c(OC)cc(-c4cn[nH]c4)cc3c(=O)[nH]1)CO2 (centres undefined)	-14	-5	x
Cn1cc(-c2cccc3cnc(NC4CCN(C(=O)N5CCCC5)C4)nc23)cn1 (centres undefined)	12	33	x
Cc1ncn(-c2ccc(Nc3ncc4cccc(-c5cnn(-c6ccccc6)c5)c4n3)cc2)n1	10	16	x
CC(C)n1cnc2c(Nc3ccc4c(c3)OCO4)nc(N3CCCC3CO)nc21 (centres undefined)	4	6	x
COc1cc2nc(Nc3ccc(N4CCOCC4)cc3)nc(Nc3cc(OC)c(OC)c(OC)c3)c2cc1OC	53*	-4	7.7*
COc1cc2nc(Nc3cccc(N(C)C)c3)nc(Nc3ccc4c(c3)OCO4)c2cc1OC	61*	0	3.6*
c1ccc(Nc2nc(NCCOc3ccccc3)c3[nH]cnc3n2)cc1	7	28	x
c1ccc(-n2cnc3c(Nc4ccc(N5CCOCC5)cc4)nc(Nc4cccnc4)nc32)cc1	40*	11	>16
COc1cc2nc(Nc3nc4ccccc4n3C)nc(Nc3cc(OC)c(OC)c(OC)c3)c2cc1OC	8	1	x
Cc1nc(C)n(-c2ccc(Nc3nccc(-c4cccc(-n5nccn5)c4)n3)cc2)n1	39*	-15	>19
Cc1nc(C)n(-c2ccc(Nc3nccc(-c4cccc(-n5cncn5)c4)n3)cc2)n1	48*	12	>19
CC(C)n1cnc2c(Nc3ccc(Oc4ccccc4)cc3)nc(N3CCOCC3)nc21	42*	17	>20
Cc1cnc(-c2ccc(C(N)=O)cc2)nc1Nc1ccc(N2CCOCC2)cc1	36*	30	>20
SMILES	ASK1 inh	ULK1 primary	AlphaScreen intf
COc1ccc(CCNc2nc(Nc3ccc(-n4ccnc4)cc3)nc3nc[nH]c23)cc1	-17	27	x
CCCNc1cc(C)nc(-c2ccc(C(=O)NC3CC3)cc2)n1	4	0	x
Cc1ncn(-c2ccc(Nc3ncc4cccc(-c5ccn[nH]5)c4n3)cc2)n1	16	24	x
CN(C)c1cccc(Nc2ccc(-n3cc(CC(=O)Nc4ccc(N5CCOCC5)cc4)c4ccccc43)nn2)c1	44*	15	>20
O=C(O)CSc1nnc(-c2cccnc2)n1-c1ccccc1	x	5	x
COc1ccc(CC(=O)Nc2cc3cc(-c4cn[nH]c4)ccc3cn2)cc1	12	38	x
CN(C)CCOC(c1ccccc1)c1ccc(Br)cc1 (centres undefined)	x	7	x
COc1ccc2c(c1)CC(C(=O)Nc1ccc(-c3cn[nH]c3)cc1OCCN(Cc1ccccc1)Cc1ccccc1)CO2 (centres undefined)	41*	12	>19

Screening data: PubChem, The Scripps Research Institute Molecular Screening Center
